The record followed here is publication PMC3737563, “Investigation of DNA sequence recognition by a streptomycete MarR family transcriptional regulator through surface plasmon resonance and X-ray crystallography”.

The assay concerns the target T1, SCO3205 (MarR family regulator) (Streptomyces coelicolor, UniProt Q9KYU1 1-163).
T1 sequence: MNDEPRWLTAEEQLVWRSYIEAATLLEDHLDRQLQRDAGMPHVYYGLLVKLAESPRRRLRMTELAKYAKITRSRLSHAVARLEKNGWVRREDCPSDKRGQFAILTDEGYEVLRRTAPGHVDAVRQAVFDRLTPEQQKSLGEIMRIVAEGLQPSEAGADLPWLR
Kind of assay: SPR (ReDCaT); 100 nM SCO3205 dimer; HBS-EP+ buffer: 10 mM HEPES pH 7.4, 150 mM NaCl, 3 mM EDTA, 0.05% (v/v) surfactant P20; 20 C; Biacore T200, ReDCaT SA chip; high values mean tight binding. Particulars: protein: recombinant; tags: N-terminal His tag plus TEV site, not removed; chain copies: 2; label: biotin linker S6 hybridised to overhang; dsDNA, one strand shown. On the technique in general: In SPR one partner is held on a chip, and binding of the other changes the refractive index at the surface.
In the case of ACGCCGATTTTGTTTAATGTTCAA, the binding signal was determined as 29.9 %Rmax.
For the sequence CGAGACGGTTCCTTGAACATTAAACAAA, the binding signal is 68.4 %Rmax.
Under GACCTGTTCAAAGCTCAAGCAGAA stands 48.5 %Rmax; under ACTCCAATACTTGAACTCTCAA, 41.3 %Rmax.
With CGAGACGGTTCCTTGAACATTAAA, the binding signal amounted to 22 %Rmax.
Under ACGCCGATTTTGTTTAATGTTCAAGG stands 81 %Rmax; under AAGAAGTTCAAGCTTCAACCAAAA, 95.2 %Rmax.
As for ACGCCGATTTTGTTTAATGTTCAAGGAA, the binding signal turned out to be 94 %Rmax.
Under CGAGACGGTTCCTTGAACATTAAACAAAATCG stands 108 %Rmax; under ACGGCACGTAAAGATTGAGAGTTCAAGTAT, 87.9 %Rmax; under ACTCCAATACTTGAACTCTCAATCTTTACGTG, 108 %Rmax.
Under ACGCCGATTTTGTTTAATGTTCAAGGAACCGT stands 110 %Rmax; under ACTCCAATACTTGAACTCTCAATCTTTA, 115 %Rmax; under ACGGCACGTAAAGATTGAGAGTTCAA, 4.7 %Rmax.
Turning to ACTCCAATACTTGAACTCTCAATCTT, the binding signal came to 116 %Rmax.
The result for ACGCCGATTTTGTTTAATGTTCAAGGAACCGTCT reads 118 %Rmax.
The result for ACTCCAATACTTGAACTCTCAATCTTTACGTGCCGT reads 115 %Rmax; that for ACGGCACGTAAAGATTGAGAGTTCAAGT, 80.4 %Rmax; that for CATGGCTACTCCAATACTTGAACTCTCAA, 35.7 ± 0.566 %Rmax.
With ACGGCACGTAAAGATTGAGAGTTCAAGTATTGGAGT, the binding signal amounted to 110 %Rmax.
The result for ACTCTCAATCTTTACGTGCCGTCAATCTA reads 3.05 ± 0.354 %Rmax; that for CGAGACGGTTCCTTGAACATTAAACAAAATCGGCGT, 108 %Rmax.
The result for ACTCCAATACTTGAACTCTCAATCTTTACGTGCC reads 110 %Rmax; that for ACGGCACGTAAAGATTGAGAGTTCAAGTATTGGA, 116 %Rmax.
The result for TTTTGTTTAATGTTCAAGGAACCGTCTCG reads 127.2 ± 0.636 %Rmax.
As for ACTCCAATACTTGAACTCTC, the binding signal turned out to be 7.8 %Rmax.
Under ACTCCAATACTTGAACTCTCAATCTTTAC stands 115.8 ± 0.283 %Rmax; under CAATACTTGAACTCTCAATCTTTA, 101 %Rmax.
Turning to ACGCCGATTTTGTTTAATGTTC, the binding signal worked out at 5.1 %Rmax.
The result for ACGCCGATTTTGTTTAATGTTCAAGGAACC reads 117 %Rmax; that for CGAGACGGTTCCTTGAACATTAAACAAAATCGGC, 112 %Rmax.
With ACTCCAATACTTGAACTCTCAATC, the binding signal was determined as 92.7 %Rmax.
The result for TTGATGTTGAATGTTCAACCAGTC reads 118 %Rmax.
Turning to TACTTGAACTCTCAATCTTTACGTGCCGT, the binding signal was found to be 113.9 ± 0.424 %Rmax.
For ACGCCGATTTTGTTTAATGTTCAAGGAAC, the binding signal was 109.7 ± 0.566 %Rmax.
ACTCCAATACTTGAACTCTCAATCTTTACG: the binding signal was 119 %Rmax.
Under CGAGACGGTTCCTTGAACATTAAACA stands 68.6 %Rmax; under CGAGACGGTTCCTTGAACATTAAACAAAAT, 102 %Rmax; under TCAATCTACGCCGATTTTGTTTAATGTTC, 5 %Rmax.
As to ACGGCACGTAAAGATTGAGAGTTCAAGTATTG, the binding signal worked out at 112 %Rmax.
